Screening data: PubChem BioAssay, Broad Institute
mut p53 react = restores mutant p53 pathway signaling in SW480 cells; SW480 PUMA-promoter luciferase, p53 mutant reactivation; activation, % at 9.98 µM; hit rate 1.5% among 28,000; in the data active means activation above about 52%
ID4 SMM = binders of human ID4 protein. P47928. small molecule microarray, Flag-ID4 binding, fluorescence F/B. calls only. hit rate 1.2% among 31,000; call rule not given here;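 further: a binder raises fluorescence above local background on the spot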
Target sequence (P47928 whole entry, looked up): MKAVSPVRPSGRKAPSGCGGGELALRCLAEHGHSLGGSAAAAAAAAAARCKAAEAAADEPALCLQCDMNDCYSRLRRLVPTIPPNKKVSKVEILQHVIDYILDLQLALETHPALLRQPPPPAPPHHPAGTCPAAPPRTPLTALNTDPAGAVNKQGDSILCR
Active calls of the source: *. Only some compounds are listed: those with a hit (about 2.3% of all), similar ones and a draw of the others.

`CCOc1ccc(OCC(=O)Nc2ccc(C)cc2[N+](=O)[O-])cc1` gave mut p53 react 32 and ID4 SMM inactive.
For CCn1c(SCC(=O)Nc2cccc(C(=O)O)c2)nnc1-c1ccc(Cl)cc1Cl the results were mut p53 react -5 and ID4 SMM inactive.
For CCOC(=O)c1c(NC(=S)NCc2cc(C)n(C)n2)sc2c1CCCC2 the results were mut p53 react -2 and ID4 SMM inactive.
For O=C(O)COc1ccc(OCCNC[C@@H](O)COc2ccccc2)cc1 the results were mut p53 react 6 and ID4 SMM active.
Screening Cc1c(CNC(=S)Nc2cccc([N+](=O)[O-])c2)cnn1C returned mut p53 react 14 and ID4 SMM inactive.
Screening O=C(CC(O)(CC(=O)OCc1ccc(O[C@@H]2O[C@H](CO)[C@@H](O)[C@H](O)[C@H]2O)cc1)C(=O)OCc1ccc(O[C@@H]2O[C@H](CO)[C@@H](O)[C@H](O)[C@H]2O)cc1)OCc1ccc(O[C@@H]2O[C@H](CO)[C@@H](O)[C@H](O)[C@H]2O)cc1 returned mut p53 react 11 and ID4 SMM inactive.
Screening CC12CCCCC1C1(C=CC(=O)C=C1)C(c1ccccc1)=N2 (stereo unspecified) returned mut p53 react 21 and ID4 SMM inactive.
For O=S(=O)(c1cccc2cccnc12)N1CCN(Cc2ccc(OCCO)cc2)CC1 the results were ID4 SMM active.
O=S(=O)(NC1CCN(Cc2ccc(OCCO)cc2)CC1)c1cccc2cccnc12 was read as ID4 SMM inactive.
`COc1ccc(C2OCC3C2CO[C@H]3c2ccc(OC)c(OC)c2)cc1OC` (stereo partly specified) gave mut p53 react -11 and ID4 SMM inactive.
Screening COc1cc(OC)c(NC(=O)COc2ccc([N+](=O)[O-])cc2)cc1Cl returned mut p53 react -4 and ID4 SMM inactive.
`CCn1c(SCc2cccc(OC)c2)nnc1-c1cccnc1` gave mut p53 react -12 and ID4 SMM inactive.
For Cc1ccc(C(=O)NCCN2CCOCC2)cc1S(=O)(=O)N1CCCCC1 the results were mut p53 react 6 and ID4 SMM inactive.
COc1cc2c3cc1Oc1c(OC)c(OC)cc4c1[C@@H](Cc1ccc(OC(=O)c5ccc([N+](=O)[O-])cc5)c(c1)Oc1ccc(cc1)C[C@@H]3N(C)CC2)N(C)CC4 was read as mut p53 react -2 and ID4 SMM active.
CNC[C@@H]1OCCCC[C@H](C)Oc2ccc(NC(=O)Nc3ccc4c(c3)OCO4)cc2C(=O)N([C@@H](C)CO)C[C@@H]1C was read as mut p53 react 2 and ID4 SMM active.
For CCC1=C/C(=C\N(C)c2ccccc2)C(=O)S1 the results were mut p53 react 75* and ID4 SMM inactive.
For COC(=O)[C@H]1N=C(c2ccc(OCCCO)cc2)O[C@H]1c1ccccc1N=[N+]=[N-] the results were ID4 SMM inactive.
CC(C)n1cnc2c(NCc3ccccc3)nc(NCCCO)nc21 was read as mut p53 react -7.
COc1ccc(CCNC(=O)C2OCCc3ccccc32)cc1OC (stereo unspecified) was read as mut p53 react -5 and ID4 SMM active.
Cc1cc(C(=O)CSc2ncn[nH]2)c(C)n1-c1cc(F)ccc1F was read as mut p53 react 49 and ID4 SMM inactive.
For COc1ccc2c(c1OC)C(=O)OC2[C@H]1c2c(cc3c(c2OC)OCO3)CCN1C (stereo partly specified) the results were ID4 SMM inactive.
For CCCC(=O)n1nc(-c2ccccc2)nc1NCc1ccco1 the results were mut p53 react 50 and ID4 SMM inactive.
O=C(Nc1ccccc1C(=O)NCCOc1ccccc1)c1ccccc1I was read as mut p53 react -1 and ID4 SMM inactive.
O=C(CCN1C(=O)c2ccccc2S1(=O)=O)NCc1ccco1 was read as mut p53 react 21 and ID4 SMM active.
COCCNC(=O)c1ccccc1NC(=O)Nc1ccc(Cl)cc1 was read as mut p53 react 61* and ID4 SMM inactive.
`CNC[C@@H]1Oc2ccc(NS(=O)(=O)c3ccccc3)cc2C(=O)N([C@H](C)CO)C[C@H]1C` gave mut p53 react 6 and ID4 SMM inactive.
Screening COc1ccc(NC(=O)NCc2ccccn2)cc1OC returned mut p53 react -4 and ID4 SMM inactive.
